nsP2pro primary: blocks chikungunya virus nsP2 protease peptide cleavage; Q8JUX6; FRET peptide cleavage, nsP2pro, fluorescence 1 h; Potency, µM (doses to about 24.9 µM), without a hit: top-dose activity change, negative = inhibition, most hits filed as inhibitors; actives 1.1% (n = 31,000); further: nearly all actives have a fitted effect of over 60% in size
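FRET cleavage of 2.5 uM peptide 2 by 150 nM CHIKV protease domain at pH 8.0 (Tris, Tween 20). Compounds at 7 concentrations (up to 25 uM) preincubated 15 min. Fluorescence read after 1 h at room temperature.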
CHIKV nsP2 cell: secondary cell-based test for CHIKV nsP2 protease inhibitors; cell-based CHIKV nsP2 protease reporter assay; AID 1964100; shares compounds with nsP2pro primary; actives 10% (n = 450); Potency, µM (highest dose often 51.1 µM), inactives show at the highest dose activity change, negative = inhibition, most hits filed as inhibitors; further: nearly all actives have a fitted effect of over 70% in size
CHIKV NSP2 FL: selectivity test for CHIKV nsP2 protease inhibitors: full-length NSP2; Full-length CHIKV NSP2 protease enzymatic counterscreen; shares compounds with nsP2pro primary; AID 1964101; actives 39% (n = 410); Potency, µM (titrated, usually from 50.7 µM), for the others: top-dose activity change, negative = inhibition, usual class: inhibitors; further: nearly all actives have a fitted effect of over 65% in size
Furin counterscr: selectivity counter-screen for CHIKV nsP2 protease inhibitors: human furin; Recombinant human furin enzymatic counterscreen, fluorogenic substrate; actives 6% (n = 410); AID 1964102; Potency, µM (doses to about 50.6 µM), without a hit: at the highest dose activity change, negative = inhibition, actives largely listed as inhibitors; shares compounds with nsP2pro primary
Target sequence (P09958 whole entry, looked up): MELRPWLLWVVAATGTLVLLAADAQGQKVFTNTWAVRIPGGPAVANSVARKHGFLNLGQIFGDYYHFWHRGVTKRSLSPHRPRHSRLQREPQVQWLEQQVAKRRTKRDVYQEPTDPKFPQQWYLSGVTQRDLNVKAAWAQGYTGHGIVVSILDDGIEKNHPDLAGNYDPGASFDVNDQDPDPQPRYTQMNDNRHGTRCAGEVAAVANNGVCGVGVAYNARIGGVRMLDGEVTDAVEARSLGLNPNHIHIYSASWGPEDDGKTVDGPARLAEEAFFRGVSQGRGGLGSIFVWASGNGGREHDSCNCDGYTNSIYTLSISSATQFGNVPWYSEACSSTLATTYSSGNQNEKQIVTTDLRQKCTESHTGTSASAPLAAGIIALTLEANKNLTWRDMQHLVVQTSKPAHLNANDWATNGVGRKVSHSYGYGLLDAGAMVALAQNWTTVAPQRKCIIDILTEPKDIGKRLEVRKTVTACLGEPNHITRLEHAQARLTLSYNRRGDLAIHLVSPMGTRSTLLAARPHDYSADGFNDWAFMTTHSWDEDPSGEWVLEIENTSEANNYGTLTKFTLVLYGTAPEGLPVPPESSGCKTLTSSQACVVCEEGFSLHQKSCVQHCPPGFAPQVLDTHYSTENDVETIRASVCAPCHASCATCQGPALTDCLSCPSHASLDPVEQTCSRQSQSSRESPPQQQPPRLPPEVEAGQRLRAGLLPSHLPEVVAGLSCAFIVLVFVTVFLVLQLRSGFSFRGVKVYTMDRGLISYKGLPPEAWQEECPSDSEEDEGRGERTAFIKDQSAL
nsP2 NS23 pep: selectivity test for CHIKV nsP2 protease inhibitors: endogenous NS2/3 peptide; shares compounds with nsP2pro primary; Purified CHIKV nsP2 protease, endogenous NS2/3 peptide cleavage; Potency, µM (highest dose often 51 µM), for the others: top-dose activity change, negative = inhibition, most hits filed as inhibitors; actives 34% (n = 410); AID 1964103; further: nearly all actives have a fitted effect of over 55% in size
Papain cs: selectivity counter-screen for CHIKV nsP2 protease inhibitors: papain. shares compounds with nsP2pro primary. purified papain protease activity, enzymatic inhibition. Potency, µM (doses to about 51 µM), inactives show at the top dose activity change, negative = inhibition, actives largely listed as inhibitors. actives 5% (n = 410)
nsP2pro conf qHTS: confirmation of CHIKV nsP2 protease inhibitors; shares compounds with nsP2pro primary; CHIKV nsP2 protease enzymatic activity, qHTS; Potency, µM (highest dose often 25.5 µM), for the others: top-dose activity change, negative = inhibition, most hits filed as inhibitors; actives 43% (n = 410); AID 1964105; further: nearly all actives have a fitted effect of over 75% in size
HCV NS3 counter: inhibits HCV NS3/4A protease in an nsP2pro selectivity counterscreen | actives 20% (n = 410) | HCV NS3/4A protease biochemical counterscreen | shares compounds with nsP2pro primary | Potency, µM (top dose mostly 50.9 µM), usual class: inhibitors; further: nearly all actives have a fitted effect of over 55% in size
* marks the source's active call; other numbers are inactive results; i = inactive; ? = inconclusive; [ ] = another dose, or the depositor's remark. Shown is part of a subset that was picked to be rich in hits. The call rests on the fitted dose curve. On the % scale 0 is the no-effect control and ±100 the full control effect; potency means the concentration at half of the fitted maximal effect.

SMILES	nsP2pro primary	others
O=C(Cc1ccc(Cl)c(Cl)c1)Nc1ccc([S+](=O)([O-])Nc2ncn[nH]2)cc1	1%
CC(C)CCC[C@@H](C)[C@H]1CC[C@H]2[C@@H]3CC[C@H]4C[C@@H](O)CC[C@]4(C)[C@@H]3CC[C@]12C	10%[10 µM]
COc1ccc(-c2ccc(NC(=O)c3cccs3)cn2)cc1	?	CHIKV nsP2 cell=0%;CHIKV NSP2 FL=?;Furin counterscr=-4%;nsP2 NS23 pep=-15%;Papain cs=-4%;nsP2pro conf qHTS=-6%;HCV NS3 counter=?
COc1nccc(-c2nc(Nc3ccc(F)c(F)c3)c3ccccc3n2)c1Cl	i
O=C(NCc1ccccc1)c1cn(C2CNC2)nn1	-30%
CCN1CCN(c2ncc3c(n2)CCN(Cc2cc(F)cc(F)c2)C3)CC1	-7%
CC1CC(=O)[C@]2(O)C(C(=O)OCCc3ccc(O)c(O)c3)=CO[C@@H](O[C@@H]3O[C@H](CO)[C@@H](O)[C@H](O)[C@H]3O)[C@H]12 (stereo partly specified)	3.8µM*	CHIKV nsP2 cell=-6%[17.6 µM];CHIKV NSP2 FL=10%[17.3 µM];Furin counterscr=-7%[17.3 µM];nsP2 NS23 pep=-15%[17.2 µM];Papain cs=-1%[17.2 µM];nsP2pro conf qHTS=?;HCV NS3 counter=4µM*
O=C(c1cccc(C(F)(F)F)c1)N1CC(CO)C2(CCNCC2)C1 (stereo unspecified)	-4%
Cc1ccc(-n2c(C)cc(-c3nnc4n3CCCCC4)c2C)cc1	?	CHIKV nsP2 cell=21µM*;CHIKV NSP2 FL=?;Furin counterscr=-3%;nsP2 NS23 pep=?;Papain cs=-6%;nsP2pro conf qHTS=?;HCV NS3 counter=?
CC1=CC(=O)C[C@H]2[C@@H]1CC[C@@H](C)[C@]21CO[C@H](c2ccoc2)C1=O	?	CHIKV nsP2 cell=1%[33.5 µM];CHIKV NSP2 FL=-21%[33.5 µM];Furin counterscr=6%[33.5 µM];nsP2 NS23 pep=i;Papain cs=-5%[33.5 µM];nsP2pro conf qHTS=10%[16.7 µM];HCV NS3 counter=i
O=c1c(NS(=O)(=O)c2cccc(F)c2)ccc2n1C[C@H]1C[C@@H]2CN(S(=O)(=O)c2ccccc2)C1	18%
CC(C)(C)CNc1ncnc2ccc(-c3ccc(C(=O)O)o3)cc12	i
N#CN1CCC[C@@H](n2nc(-c3ccc(Oc4ccc(F)cc4F)cc3)c(C(N)=O)c2N)C1	?	CHIKV nsP2 cell=-10%;CHIKV NSP2 FL=18µM*;Furin counterscr=-9%;nsP2 NS23 pep=?;Papain cs=?;nsP2pro conf qHTS=7.1µM*;HCV NS3 counter=i
CN1CCc2cc3c(cc2C1C1OC(=O)c2c1ccc1c2OCO1)OCO3 (stereo unspecified)	-11%
O=[N+]([O-])c1ccc(-c2nc(Nc3ccc(F)c(F)c3)c3ccccc3n2)cc1	-2%
CCn1c(=O)cc(OCC(=O)NCc2ccccc2OC)c2ccccc21	-7%
C[C@@H]1O[C@@H](O[C@H]2[C@@H]3C=CO[C@@H](O[C@@H]4O[C@H](CO)[C@@H](O)[C@H](O)[C@H]4O)[C@@H]3[C@@]3(CO)O[C@@H]23)[C@H](OC(=O)/C=C/c2ccc(O)c(O)c2)[C@H](O)[C@H]1O	?	CHIKV nsP2 cell=-3%[17.6 µM];CHIKV NSP2 FL=-2%[17.3 µM];Furin counterscr=-9%[17.3 µM];nsP2 NS23 pep=-13%[17.2 µM];Papain cs=-12%[17.2 µM];nsP2pro conf qHTS=-24%[8.62 µM];HCV NS3 counter=i
Oc1ccc(CNc2cc(Br)ccn2)c2cccnc12	i
Oc1ccc(NCc2ccccc2OCc2ccccc2)cc1	3µM*	CHIKV nsP2 cell=12µM*;CHIKV NSP2 FL=?;Furin counterscr=-8%;nsP2 NS23 pep=18µM*;Papain cs=-7%;nsP2pro conf qHTS=?;HCV NS3 counter=21µM*
COC(=O)[C@H](NC(=O)[C@@H]1C[C@H](NC(=O)Nc2ccc(OC)cc2)CN1C(=O)c1cccn1C)C(C)C	-11%
CC1(C)CCC(C)(C)c2cc(Cn3cccn3)c(/C=C/c3ccc(C(=O)O)cc3)cc21	18%
COc1nccnc1NC1CCN(C(=O)NC2CCCC2)CC1	-2%
CC(C)(C)[C@H](NC(=O)C(F)(F)F)C(=O)N1C[C@H]2[C@@H]([C@H]1C(=O)N[C@H](C#N)C[C@@H]1CCNC1=O)C2(C)C	-6%
O=C(/C=C/c1ccc(O)c(O)c1)O[C@H]1[C@@H]2C=CO[C@@H](O[C@@H]3O[C@H](CO)[C@@H](O)[C@H](O)[C@H]3O)[C@@H]2[C@@]2(CO)O[C@@H]12	-7%[10 µM]
C[N+](C)(C)C1CCC(CC2CCC([N+](C)(C)C)CC2)CC1 (stereo unspecified)	-2%
SMILES	nsP2pro primary	others
COC(=O)c1c(NC(=O)/C(C#N)=C/c2ccccc2)sc2c1C(C(=O)OC)CC2 (stereo unspecified)	0%
O=C(c1ccc2c(c1)ncn2-c1cccc(C(F)(F)F)c1)N1CCCCC1	-9%
C=C1C[C@H]2[C@@H]3CCC4=CC(=O)CC[C@@H]4[C@H]3CC[C@]2(C)[C@@]1(OC(C)=O)C(C)=O	-13%
COc1cc(F)c(C(C)C)cc1-c1ccc(C(F)(F)F)cc1CN1C(=O)OC(c2cc(C(F)(F)F)cc(C(F)(F)F)c2)C1C (stereo unspecified)	29%
O=[N+]([O-])c1ccc(CNc2ccc([S+](=O)([O-])Nc3nccs3)cc2)c(O)c1	i
CC(=O)Nc1ccc(CN2CC(Oc3ccc4c(c3)OCO4)C2)cc1	2%
Cc1cc(Nc2ncnc3ccc(-c4ccc(CNCCS(C)(=O)=O)o4)cc23)ccc1Oc1ccn2ncnc2c1	1.2µM*	CHIKV nsP2 cell=-13%;CHIKV NSP2 FL=4.1µM*;Furin counterscr=-13%;nsP2 NS23 pep=?;Papain cs=?;nsP2pro conf qHTS=4.5µM*;HCV NS3 counter=?
Oc1ccc(NCc2ccccc2OCc2ccc(Cl)cc2)cc1	2.4µM*	CHIKV nsP2 cell=12µM*;CHIKV NSP2 FL=13µM*;Furin counterscr=-12%;nsP2 NS23 pep=?;Papain cs=-12%;nsP2pro conf qHTS=?;HCV NS3 counter=13µM*
CC(=O)OC1CC(O)C(C)(C)C2CC(OC(C)=O)C3(C)C(CCC4(C)C(c5ccoc5)C(=O)C5OC543)C12C (stereo unspecified)	-27%[10 µM]
COc1ccccc1-c1ccc2c(n1)CN(Cc1ccccc1C)C(=O)CO2	4%[39.2 µM]
CC1=CC2=C(C)C(=O)[C@](C)(O)[C@H](O)C2=CO1	?	CHIKV nsP2 cell=8%;CHIKV NSP2 FL=-12%;Furin counterscr=-8%;nsP2 NS23 pep=-11%;Papain cs=2%;nsP2pro conf qHTS=-14%;HCV NS3 counter=i
O=C(c1ccc2ncccc2c1)N1CCOC(c2ccc(Cl)c(Cl)c2)C1 (stereo unspecified)	3%
Cc1ccc(NC(=O)N2CCCC(c3nnc(CN(C)C)n3C)C2)cc1C (stereo unspecified)	1%
CS(=O)(=O)c1ncc(Cl)c(C(=O)N2CCN(c3cccc(Cl)c3)CC2)n1	1.6µM*	CHIKV nsP2 cell=1.5µM*;CHIKV NSP2 FL=5.8µM*;Furin counterscr=4%;nsP2 NS23 pep=8.2µM*;Papain cs=-3%;nsP2pro conf qHTS=4.5µM*;HCV NS3 counter=i
Cc1cc(C)nc(NC(=S)N2CCN(Cc3c(F)cccc3Cl)CC2)c1	-4%
O=C(O)[C@H]1C[C@H](C(=O)NCc2ccccn2)CN(Cc2ccccc2)C1	i
O=C(NCc1ccccc1-c1ccccc1C(=O)NCCc1ccccn1)OCc1ccccc1	1%
CCCCN(CCCNC(=O)c1ccc(Sc2ccc(Cl)cc2)c(NC(C)=O)c1)c1ccccc1	-24%
Cc1csc(CN(C)c2ncnc3ccc(-c4ccc5c(c4)OCO5)cc23)n1	i
